Drawing on PubChem BioAssay (NCI), this text covers growth for seven compounds.

What all share (assay): NCI-60 one-dose screen, 48 h (100 = growth as untreated, 0 = no growth, -100 = all killed)
Holding throughout (details): 10 µM unless noted

In assay [1] the test system is NCI-H23 lung.
The subject of assay [2] is NCI-H226 lung.
Assay [3] relates to NCI-H322M lung.
Assay [4] has as its system HOP-62 NSCLC.
In assay [5] the test system is NCI-H460 lung.
The test system of assay [6] is NCI-H522 lung.
Assay [7] deals with 786-0 renal.
The test system of assay [8] is COLO 205 colon.
Assay [9] relates to DU-145 prostate.
The test system of assay [10] is K-562 leukemia.
Assay [11] has as its system MALME-3M melanoma.
Assay [12] concerns MDA-MB-231 breast.
The test system of assay [13] is RXF 393 renal.
Assay [14] relates to SF-268 CNS.
The test system of assay [15] is SF-295 CNS.
Assay [16] relates to SF-539 CNS.
In assay [17] the test system is UACC-257 melanoma.
Assay [18] has as its system M14 melanoma.
The subject of assay [19] is A549/ATCC NSCLC.

SMILES strings stand for the structures. The panel holds about 83,000 compounds, 20% with a hit somewhere; the sample as a whole holds those more often.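 Single-dose data. Exposure time 48 hours. Values below 10 considered active.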 A number with no mark means an inactive call. Active and inactive are the calls of the source.

As for `COc1cc(/C=C2\C(=O)N(CCOc3cc(O)c4c(=O)cc(-c5ccccc5)oc4c3)c3ccccc32)cc(OC)c1O`, the growth is 77.6% in assay [1]; 90.4% in [2]; 90.7% in assay [3]; 68.7% in [4]; 66.1% in [5]; 60.1% in [6]. Also, the growth was 75.6% in assay [7]; 93.3% in [8]; 94% in assay [9]; 22.6% in assay [10]; 77.6% in [11]; 64.2% in assay [12]. Also, the growth in [13] is 85.9%; in [14] it was 70.6%; in [15], 86.6%; in assay [16] it was 69.9%; in assay [17] it was 104%; in assay [18], 28.1%.

`COC(=O)[C@@H](Cc1c[nH]c2ccccc12)NC(=O)[C@H](Cc1ccccc1)NCc1ccncc1`: the growth was 97.4% in assay [1]; 94.1% in assay [2]; 92.8% in assay [3]; 93.7% in assay [4]; 104% in [5]; 73.5% in [6]. The growth was 83.9% in [19]; 104% in [7]; 107% in [8]; 108% in assay [9]; 102% in assay [10]; 86.5% in [11]. The growth in [12] was 93.2%; in assay [13], 103%; in assay [14], 96.9%; in [15], 106%; in assay [16], 103%; in [17], 79.4%.

`COC(=O)[C@H]1Cc2c([nH]c3ccccc23)[C@H](c2ccc3c(c2)OCO3)N1`: the growth in assay [1] was 99.7%; in assay [2], 98.5%; in assay [3], 98.9%; in [4], 107%; in [5], 106%; in assay [6], 83.2%. Besides, the growth in [19] was 105%; in assay [7], 98.5%; in assay [8], 118%; in [9], 101%; in assay [10] it was 99.3%; in assay [11] it was 99.8%. Moreover, the growth in assay [12] was 98.5%; in assay [13], 109%; in assay [14] it was 96.3%; in [15], 99.8%; in assay [16] it was 92.8%; in assay [17], 107%. In addition, the growth in assay [18] is 108%.

In the case of `C=C(CNCCc1ccc(O)cc1)[C@@H]1CC[C@]2(CO)CC[C@]3(C)[C@H](CC[C@@H]4[C@@]5(C)CCC(N)C(C)(C)[C@@H]5CC[C@]43C)[C@@H]12` (some centres undefined), the growth in [1] was -66.5% (active); in [2], 87.6%; in assay [3], -53.7% (active); in [4], -74.7% (active); in assay [5], -86.7% (active); in assay [6] it was -64.8% (active). In addition, the growth in assay [7] is -87.3% (active); in assay [8], -72.2% (active); in [9], -68.6% (active); in assay [10], -50.9% (active); in assay [11] it was -86.2% (active); in assay [12], -80.5% (active). Further, the growth in assay [13] is -90.9% (active); in assay [14] it was -74.3% (active); in assay [15], -82% (active); in assay [16], -93.4% (active); in [17], -77.3% (active); in [18], -81.8% (active).

Consider `Cc1oc2ccc(O)c(CN3CCCCCC3)c2c1C(=O)Nc1ccc(C(F)(F)F)cc1`, for which the growth is 69.9% in [1]; 72.4% in assay [2]; 69.3% in assay [3]; 70.4% in assay [4]; 51.5% in assay [5]; 72.5% in assay [6]. Also, the growth in assay [19] is 61.2%; in assay [7], 49.5%; in assay [8] it was 48.7%; in assay [9] it was 64.8%; in [10] it was 29.6%; in assay [11], 49.9%. Besides, the growth in [12] was 49%; in [13], 50.4%; in [14] it was 75.4%; in assay [15], 48.8%; in [16] it was 61.2%; in assay [17], 82%. Further, in assay [18], the growth was 58.1%.

In the case of `O=C(CNc1ncco1)Nc1ccc(S(=O)(=O)c2ccc(NC(=O)CNc3ncco3)cc2)cc1`, the growth in assay [1] is 4.33% (active); in [2], -17.7% (active); in assay [3], 75.2%; in assay [4] it was 32.7%; in [5], -60.4% (active); in assay [6] it was -96.9% (active). The growth in assay [19] was 6.88% (active); in assay [7], 20.9%; in [8], -59.9% (active); in assay [9], 115%; in assay [10], -6% (active); in assay [11], -38.8% (active). Besides, the growth in assay [12] is 14.6%; in [13], -38.6% (active); in assay [14] it was 99.1%; in [15] it was 49.7%; in [16], -15.4% (active); in assay [17], 10.3%. Besides, the growth in [18] was -28.8% (active).

On to `Cc1ccc(C(F)(F)F)cc1N1CCN(C(=O)[C@H]2C[C@H]2c2ccc(C(F)(F)F)nc2)CC1`, for which the growth in assay [1] was 95.5%; in assay [2] it was 84.3%; in assay [3] it was 99.1%; in [4], 97.7%; in assay [5] it was 106%; in assay [6], 72%. The growth in assay [7] is 93%; in assay [8], 91.6%; in assay [9] it was 105%; in assay [10], 78.1%; in assay [11], 94%; in [12], 91.3%. Further, the growth in assay [13] was 92.8%; in assay [14], 91.3%; in assay [15] it was 94.7%; in assay [16], 88.6%; in assay [17], 92.7%; in [18], 97.5%.
